From PubChem BioAssay AID651800 (The Scripps Research Institute Molecular Screening Center, 2012) come the findings set out here.

Among all 360,000 compounds or so, about 1,300 (0.36%) were called active. What follows is part of a selection rich in actives, with near analogues and random picks from the rest. Values without a mark were called inactive. No stated cut-off is given here; in the data, active means inhibition above about 19%; inactive means the rest.

The assay concerns T-cell receptor (TCR). Nature of the assay: small molecules blocking TCR binding to CD3 – biochemical, fluorescence, TAMRA-labeled TCR probe, primary screen (AID 651800).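 Further: recombinant mutant TCR 2C K166C tagged with TAMRA read by polarization; 0% = receptor in buffer alone and 100% = receptor with positive control.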 The note with it: at 9.4 µM, stronger effect = higher value.
The term inhibition denotes the change of the read-out against control, counted positive when it falls. Consider `COCCCNC(=S)N(Cc1ccccc1)Cc1ccc(F)cc1`, for which the inhibition is -3.1%.

For `Nc1ccc2nc3c(=O)[nH]c(=S)[nH]c3nc2c1`, the inhibition is 109% (active).

Regarding `Cc1cccc(C(=O)Nc2ccc(C(=O)/C=C/c3cccs3)cc2)c1`, the inhibition is 19.4% (active).

With `CN(NC(=O)c1ccccc1F)c1nc(C(F)(F)F)nc2ccccc12`, the inhibition was 27.9% (active).

Regarding `O=C(Nc1cccc2ccccc12)NC1CC1`, the inhibition is 10.8%.

As for `CN(C)c1ccc(/C=N/NC(=O)C(O)c2ccc(Br)cc2)cc1` (stereo unspecified), the inhibition was 4.89%.

Consider `Cc1ccc2nc(CN(C)C(=O)[C@@H](Cc3ccccc3)NC(=O)[C@H]3O[C@@H](n4ccc(=O)[nH]c4=O)[C@H](O)[C@@H]3O)[nH]c2c1`, for which the inhibition is 3.29%.

`C[C@@H]1ON(C)[C@H]2C[C@H]3c4cc(N5CCOCC5)ccc4CCN3C[C@@H]12`: the inhibition is 7.02%.

Turning to `CN(C)CCNC(=O)Cc1ccc([N+](=O)[O-])cc1`, the inhibition was 6.84%.

For the molecule `O=C(Nc1c(Cl)c(C2CC2)nn1-c1ccccc1)C(Cl)(Cl)Cl`, the inhibition is 4.25%.

Take `NC1=CC(=O)C(=O)c2cccnc21`: the inhibition was 23.6% (active).

With `Cc1scc(C(=O)NNC(=S)NCc2ccccc2)c1C`, the inhibition was 3.75%.

Turning to `CN1CCCc2nc(-c3ccccc3)ccc21`, the inhibition was 3.5%.

Turning to `COc1ccc(-c2ccccc2C2Cc3nnccc3CN2C(=O)Nc2ccccc2)cc1` (stereo unspecified), the inhibition is -1.6%.

Regarding `CC(C)[C@@H](C)/C=C/[C@@H](C)[C@H]1CC[C@@H]2[C@]1(C)CCC1[C@]23C=C[C@]2(C[C@@H](O)CC[C@]12C)N(c1ccc([N+](=O)[O-])cn1)O3` (stereo partly specified), the inhibition is 0.39%.

Consider `COc1ccccc1C(=O)N1O[C@]23C=C[C@]14C[C@@H](O)CC[C@]4(C)C2CC[C@]1(C)[C@@H]([C@H](C)/C=C/[C@H](C)C(C)C)CC[C@H]13` (stereo partly specified), for which the inhibition was -1.2%.

With `O=C(NNC1=NCCC1)c1cccc(S(=O)(=O)N2CCCCC2)c1`, the inhibition was -7.2%.

For the molecule `COc1ccc(Cc2nnc(SCC(=O)c3cccc([N+](=O)[O-])c3)n2C)cc1`, the inhibition is 3.33%.

As to `CC(=O)N1c2ccccc2N(Cc2ccc([N+](=O)[O-])cc2)C(=O)C1(C)C`, the inhibition was -3%.

For `CC(=O)Nc1ccc(NC(=O)[C@@H](NC(=O)c2cccc(C)c2)C(C)C)cc1`, the inhibition was 2.27%.

For `COC(=O)[C@]12C[C@H](CC(=O)NCc3ccc(C)o3)C(=O)N(CCC3=CCCCC3)C1=C[C@H](C(C)(C)C)O[C@@H]2C`, the inhibition is -1.26%.

With `O=C(NNC(=S)Nc1ccc(Br)cc1Cl)c1ccco1`, the inhibition is 0.36%.

`CNC(=S)NNC(=O)c1ccc(N(C)C)cc1`: the inhibition was 5.64%.

Regarding `Cc1cc(C(=O)CCC(=O)NNC(=O)c2ccccc2O)c(C)s1`, the inhibition is 25.6% (active).

In the case of `COCCNC(=O)COc1ccc(N(C)S(=O)(=O)c2ccc3ccccc3c2)cc1`, the inhibition was -0.41%.

Take `CC(C)C[C@H](NC(=O)CC1CCCC1)C(=O)N1CCC[C@H]1C(=O)NCc1ccccc1`: the inhibition is -0.62%.

With `COC(=O)Cc1nnn2c1[C@H](C)[C@@H](OC)c1cc(Br)ccc1-2`, the inhibition was -3.71%.

On to `COc1cccc2cc(C(N)=O)/c(=N\NC(=O)c3ccccc3)oc12`, for which the inhibition was 6.06%.

Take `Cc1ccc(N)cc1CN1CCN(c2ncc(Cc3ccccc3)cn2)CC1`: the inhibition is 3.41%.

As to `CSc1nc(N(C)NC(=O)c2cccc(C)c2)c2ccccc2n1`, the inhibition was -2.67%.

Turning to `NC(=O)c1ncn([C@@H]2O[C@H](C(=O)O)[C@@H](O)[C@H]2O)n1`, the inhibition was 6.54%.

For `CCOc1ccc(-n2c(SCC(=O)Nc3cc(C(=O)O)ccc3Cl)nc3ccccc3c2=O)cc1`, the inhibition was -2.21%.

As to `CCCC1OC23CCCCC2C(C#N)(C#N)C1(C#N)C(=N)O3` (stereo unspecified), the inhibition was 24.9% (active).

Take `CN(C)C(=O)N1CCN(C(=O)[C@@H](Cc2ccccc2)NC(=O)[C@H]2O[C@@H](n3ccc(N)nc3=O)[C@H](O)[C@@H]2O)CC1`: the inhibition was -1.88%.

Consider `CC(=O)N1C[C@@H](CO)[C@@H](N(C)C(=O)C(C)(C)C)C[C@H]1c1ccccc1Br`, for which the inhibition is -0.47%.

Take `CC(=O)c1ccc(S(=O)(=O)NCC2CCN(C(=O)C(=O)c3cccs3)CC2)cc1`: the inhibition is -11.4%.

Consider `C[C@H](CO)N1C[C@H](C)[C@@H](CN(C)C(=O)Nc2ccccc2F)OCc2cn(nn2)CCCC1=O`, for which the inhibition was 4.97%.

With `CC(C)(C)C(=O)Nc1ccc(C(=O)N/N=C/c2ccccc2OC(=O)c2ccc(Cl)cc2Cl)cc1`, the inhibition was 33.2% (active).

For the molecule `COC(=O)C1=C(C(=O)OC)C2C=C(C(C)C)C1C(=O)C2(C)O` (stereo unspecified), the inhibition was -5.88%.

In the case of `Cc1[nH]nc2c1C(c1ccc(Br)cc1)NC2=O` (stereo unspecified), the inhibition was -1.49%.

As for `Cc1ccccc1NCC(=O)N/N=C\c1ccc([N+](=O)[O-])s1`, the inhibition is 21.7% (active).

On to `COC(=O)C1=C(C)N(Cc2ccccc2C(F)(F)F)C(=NCC2CC2)NC1c1cccc(Cl)c1` (stereo unspecified), for which the inhibition was 5.09%.

On to `CC(C)CC1NC(=O)c2cc(Cl)ccc2-n2c1nc1ccccc1c2=O` (stereo unspecified), for which the inhibition was 3.77%.

`Nc1ccn([C@@H]2O[C@H](C(=O)N[C@H]3CCCCNC3=O)[C@@H](O)[C@H]2O)c(=O)n1`: the inhibition is 1.09%.

Regarding `O=C(NCc1ccccc1)[C@H]1CCCN1C(=O)[C@H]1CCCN1C(=O)c1cc(F)cc(F)c1`, the inhibition is 1.6%.

As for `CCOC(=O)C1=C(C(=O)OCC)C2N(Cc3ccc(C#N)cc3)c3ccccc3[C@@]23C[C@@H](C(=O)OC)N(S(=O)(=O)c2ccc(F)cc2)C3=N1` (stereo partly specified), the inhibition is -0.94%.

With `COc1ccccc1C(=O)NCC(=O)OCC(=O)NNC(=O)c1ccc(Br)cc1`, the inhibition is 7.36%.

With `COC(=O)Cc1nnn2c1[C@H](C)[C@H](c1ccccc1Br)OCC2`, the inhibition was -3.6%.

For `Cc1ccccc1C(=O)N[C@H](C(=O)N1CCC[C@H]1C(=O)NCc1ccccc1)C(C)C`, the inhibition is 2.94%.

For `O=C(NNC(=O)c1cc(S(=O)(=O)N2CCCCC2)ccc1Cl)c1ccccc1O`, the inhibition was 16.6%.

`CSc1ccc(/C=N/NC(=O)c2cccc(Cl)c2)cc1`: the inhibition was -1.56%.
